This is a sample that favours compounds with a hit; in the whole collection about 28% have one here.
Mac1 fbg inh = inhibitors of CD11b/CD18 adhesion to fibrinogen, primary screen, K562 cells, luminescence; ATPlite luminescence; Mn2+ added to activate the integrin; inhibition, % at 10 µM; 0.54% of 93,000 active;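 active = primary inhibition of 50% or more at 10 µM, then 40% or more on retest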
CYP2C9 inh = blockers of cytochrome P450 2C9 activity – biochemical, luminescence, ADME assay, primary screen. P11712. inhibition, % at 5 µM. CYP2C9 Supersomes, luciferin-H conversion. 20% of 96,000 active. AID 777, 2007;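 active = blocking of liver enzyme CYP2C9 beyond about 50% at 5 µM, limit read from the data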
Target sequence (P11712 whole entry, looked up): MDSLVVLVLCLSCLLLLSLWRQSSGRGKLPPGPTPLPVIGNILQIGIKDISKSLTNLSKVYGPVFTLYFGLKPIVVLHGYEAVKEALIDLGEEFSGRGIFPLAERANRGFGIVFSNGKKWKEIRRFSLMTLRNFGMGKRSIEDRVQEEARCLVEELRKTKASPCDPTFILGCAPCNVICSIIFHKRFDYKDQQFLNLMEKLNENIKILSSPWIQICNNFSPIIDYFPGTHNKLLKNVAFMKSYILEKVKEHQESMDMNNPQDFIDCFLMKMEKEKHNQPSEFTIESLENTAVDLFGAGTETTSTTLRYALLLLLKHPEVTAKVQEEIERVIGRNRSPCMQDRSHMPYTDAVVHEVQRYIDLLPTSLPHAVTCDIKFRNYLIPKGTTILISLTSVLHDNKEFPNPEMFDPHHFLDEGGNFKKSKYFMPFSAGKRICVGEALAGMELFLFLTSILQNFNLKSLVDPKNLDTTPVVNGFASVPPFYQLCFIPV
CYP2C19 activ = human CYP2C19 activators, primary screen, biochemical, luminescence | recombinant CYP2C19, luciferin-H EGE luminescence; stronger effect = higher value; 0 = fully inhibited enzyme, 1 = untreated enzyme | Cytochrome P450 2C19 (Homo sapiens), P33261 | activation factor at 5 µM | 96,000 tested, under 10 active;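 active = activation factor of at least 2 at 5 µM in the primary screen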;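 note: 0 = wells with 2.5 mM tranylcypromine and 1 = vehicle-only wells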
CYP2C9 act = human CYP2C9 activators, primary screen, biochemical, luminescence | Cytochrome P450 2C9 (Homo sapiens), P11712 | recombinant CYP2C9, luciferin-H conversion; stronger effect = higher value; factor 1 = untreated enzyme, 0 = blocked | activation factor at 5 µM | 1.4% of 96,000 active;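 active = activation factor of 2 or more for CYP2C9 at a 5 µM dose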;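 note: 0 = sulfaphenazole-blocked wells and 1 = vehicle-only wells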
Mac1 fbg enh = enhancers of CD11b/CD18 adhesion to fibrinogen, primary screen, K562 cells, luminescence | Integrin beta-2 (Homo sapiens) + Integrin alpha-M (Homo sapiens), P05107+P11215 | ATPlite luminescence | activation, % at 10 µM | 0.07% of 93,000 active;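 active = 10 µM primary screen giving 50% or more activity, confirmed by 40% or more on retest at that dose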
CYP2C19 inh = blockers of cytochrome P450 2C19 activity – biochemical, luminescence, ADME assay, primary screen; P33261; CYP2C19 Supersomes, luciferin-H EGE luminescence, 30 min; inhibition, % at 5 µM; 21% of 96,000 active;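 active = CYP2C19 inhibition above a set limit at 5 µM in the primary screen, cut at about 50% in these data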;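 note: plate controls were negative control wells for no effect and 2.5 mM tranylcypromine positive control for full effect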
The depositor's hits bear a star; / = no result shown.

SMILES | Mac1 fbg inh | CYP2C9 inh | CYP2C19 activ | CYP2C9 act | Mac1 fbg enh | CYP2C19 inh
Cn1nc(C(=O)N2CCc3ccccc3C2)c2ccccc2c1=O | -7.2 | 53.8* | 0.4 | 0.5 | 0.8 | 58.4*
O=[N+]([O-])c1cccc(C=Nc2cc3c(cc2Br)OCCO3)c1 | -5.4 | / | / | / | 26.1 | /
O=C1C=C(NCc2ccncc2)CC(c2ccccc2)C1 (stereo unspecified) | 0.8 | 45.0 | 0 | 0.6 | 10.4 | 95.7*
O=C(O)CCC(=O)OCC1CCCO1 (stereo unspecified) | -10.0 | 3.2 | 1 | 1 | -1.9 | 0.2
O=C(Nc1ccc(Br)cc1)C1CCCN1S(=O)(=O)c1cccs1 (stereo unspecified) | 22.0 | 90.4* | 0 | 0.1 | -6.4 | 95.6*
Cc1noc(/C=C/N(C)C)c1S(=O)(=O)N1CCCC(C(=O)NC2CCCCC2)C1 (stereo unspecified) | 4.5 | 44.0 | 0.9 | 0.6 | 0.8 | 10.1
COC(=O)CNC(=O)CNC(=O)Nc1ccccc1Cl | -2.1 | 1.9 | 0.7 | 1 | -2.5 | 33.2
COc1ccc(Cn2nnnc2C(c2cccs2)N2CCOCC2)cc1 (stereo unspecified) | -12.2 | 55.9* | 0.1 | 0.4 | -1.1 | 86.3*
CCCCn1c(NCc2ccccc2NS(=O)(=O)c2ccc(C)cc2)nc2ccccc21 | / | 50.3* | 0.8 | 0.5 | / | 20.7
Cc1ccc(S(=O)(=O)Cn2nnnc2C(C(C)C)N2CCSCC2)cc1 (stereo unspecified) | 4.2 | 68.6* | 0.8 | 0.3 | 1.0 | 23.9
CC(C/C=N/NC(=O)COc1cc(Cl)ccc1Cl)c1ccccc1 (stereo unspecified) | -3.5 | 11.4 | 0.3 | 0.9 | 1.5 | 70.0*
CC(=O)Nc1ccc(OCC(=O)c2ccc(C)cc2C)cc1 | 10.4 | -2.4 | 0.3 | 1 | 0.3 | 72.2*
C=C(C)CSc1nc2c(c(=O)[nH]c(=O)n2C)n1CCC(C)C | 4.7 | 70.5* | 0.7 | 0.3 | 8.2 | 27.4
COc1cccc(C(=O)Nc2cccc(NC(C)=O)c2)c1 | -4.9 | -9.3 | 0.7 | 1.1 | -1.9 | 32.0
CC1CCN(C(=O)Cn2c(=O)n(CCc3ccccc3)c(=O)c3ccccc32)CC1 | -4.6 | 39.0 | 0.9 | 0.6 | 1.2 | 5.0
O=C(c1cccs1)N(CC1CCCO1)c1nc(-c2ccccc2)cs1 (stereo unspecified) | 5.8 | 88.9* | 0 | 0.1 | 0.9 | 95.3*
Cn1c(=O)c2c(nc(NCc3ccco3)n2C/C=C/c2ccccc2)n(C)c1=O | -0.4 | 25.7 | 0.3 | 0.7 | -1.7 | 73.6*
CCc1cccc(CC)c1NC(=S)NCC(c1cccnc1)N1CCOCC1 (stereo unspecified) | -17.5 | / | / | / | 2.9 | /
COc1cc(/C=N\NC(=O)c2sc(N)nc2C)cc(OC)c1OC | 4.1 | -13.9 | 1.1 | 1.1 | -1.2 | -9.0
COCCNC(=O)c1ccccc1-c1ccccc1C(=O)O | -8.5 | -9.8 | 1.1 | 1.1 | -4.4 | -13.7
O=C(CN1C(=O)NC2(CCCCCC2)C1=O)c1ccc2c(c1)OCCO2 | -19.4 | 40.6 | 0.9 | 0.6 | 2.0 | 14.5
COc1ccc(-n2ncc3c(NCc4ccccn4)ncnc32)cc1 | -2.5 | 53.1* | 0.4 | 0.5 | 2.1 | 60.9*
CCOC(=O)N1CCN(C(=O)CSc2nc3c(cnn3-c3ccc(Cl)cc3)c(=O)[nH]2)CC1 | -4.9 | 67.5* | 1 | 0.3 | -1.0 | -4.1
Cc1noc(C)c1S(=O)(=O)Nc1ccc(C(=O)N2CCCCC2)cc1 | 10.8 | 52.0* | 0.8 | 0.5 | -1.1 | 23.1
COc1ccc(-c2nnn(Cc3nc(N)nc(N4CCOCC4)n3)n2)cc1OC | / | 14.3 | 0.9 | 0.9 | / | 14.0
SMILES | Mac1 fbg inh | CYP2C9 inh | CYP2C19 activ | CYP2C9 act | Mac1 fbg enh | CYP2C19 inh
COc1ccc2c(c1)c1nc(SCC(C)C)n(CCO)c(=O)c1n2C | -9.3 | 33.4 | 0.8 | 0.7 | 24.2 | 17.0
O/N=C1\CC/C(=N\O)c2nn(-c3ccc(Cl)cc3Cl)nc21 | 6.2 | 15.7 | 1.1 | 0.8 | 2.3 | -9.0
N#CC1=C(N)NC(SCC(=O)O)=C(C#N)C12CCCC2 | -5.5 | 25.6 | 0.8 | 0.7 | 5.7 | 24.9
CN(CC(=O)NCc1ccncc1)S(=O)(=O)c1ccccc1 | 2.2 | 83.4* | 0.1 | 0.2 | -3.6 | 94.3*
c1ccc(-c2cc(CSc3nc4ccccc4[nH]3)on2)cc1 | -4.2 | 62.1* | 0.7 | 0.4 | -1.4 | 28.0
CC1CCN(C(=O)CSc2nc3c(cnn3-c3ccc(Cl)cc3)c(=O)[nH]2)CC1 | -8.6 | 54.6* | 0.9 | 0.5 | 65.7 | 5.0
CC(Sc1nc(-c2ccccc2)cc(C(F)(F)F)n1)C(=O)NCc1ccco1 (stereo unspecified) | 7.2 | -57.4 | 1 | 1.6 | -0.7 | -1.8
CCOC(=O)c1[nH]c(Cc2[nH]c(C(=O)OCC)c(C)c2CCC(=O)OC)c(CCC(=O)OC)c1C | 5.3 | 71.6* | 0.4 | 0.3 | 1.3 | 58.0*
O=C(COC(=O)CSc1ccc2ccccc2c1)NC1CCCC1 | 7.5 | / | / | / | 4.2 | /
O=C(CCN1CCCCCC1)Nc1cccc(F)c1 | -9.0 | 1.8 | 1.2 | 1 | -5.0 | -21.3
Cc1ccc(S(=O)(=O)NCC(=O)OCC(=O)NC(=O)c2cccn2C)cc1 | 8.5 | 18.7 | 0.9 | 0.8 | -4.7 | 8.0
Cc1ccc(NCN2C(=O)C3C4C=CC(C4)C3C2=O)cc1 (stereo unspecified) | -8.3 | -6.7 | 0.9 | 1.1 | -1.3 | 8.2
CCN(CC)S(=O)(=O)c1ccc(NC2c3ccccc3C(=O)N2Cc2ccc3c(c2)OCO3)cc1 (stereo unspecified) | -1.3 | 8.9 | 0.9 | 0.9 | -1.9 | 12.7
O=C(CN1CCN(Cc2ccccc2)CC1)N/N=C/c1c[nH]c2ccccc12 | -11.4 | / | / | / | 9.4 | /
O=C1C2C3C=CC(C3=C(c3ccccc3)c3ccccc3)C2C(=O)N1CCO (stereo unspecified) | 4.3 | 17.9 | 0.9 | 0.8 | 2.2 | 14.6
COCCn1nnnc1C(c1cc2cc(OC)ccc2[nH]c1=O)N1CCC(Cc2ccccc2)CC1 (stereo unspecified) | / | 28.2 | 0.8 | 0.7 | -2.0 | 24.7
O=C1CS/C(=C\[N+](=O)[O-])N1c1ccccc1 | 0.5 | 5.6 | 0.9 | 0.9 | 14.8 | 6.3
CCOC(=O)c1ccc(-n2cncn2)nc1 | 0.5 | 4.3 | 0.6 | 1 | -0.8 | 41.7
CSc1ccccc1-n1nnnc1SCC(=O)Nc1cc(C)ccc1C | -4.0 | -207.6 | 0.7 | 3.1* | -2.5 | 30.8
CCOc1cccc2sc(=NC(=O)c3ccc(S(=O)(=O)N4CCOCC4)cc3)n(C)c12 | -8.8 | 56.0* | 0.7 | 0.4 | -1.2 | 31.5
O=C(CCCSc1nnc(-c2cccs2)n1CC1CCCO1)c1ccccc1 (stereo unspecified) | 1.6 | 69.2* | 0.3 | 0.3 | 2.7 | 73.1*
CCn1cc(C2=NOC(C(=O)Nc3cc(C)nn3-c3ccccc3)C2)c(C)n1 (stereo unspecified) | 4.3 | -7.8 | 1.1 | 1.1 | -2.7 | -12.2
